Test results published in PubChem BioAssay (EPA / NIEHS).
“And” between values parts separate entries of the source, which are not always exact repeats. Equal values may be shown once. The source made the active and inactive calls. The calls were made as follows: active = hit-call score of the fitted dose curve at least 0.9, where 1 is the maximum; inactive = score below 0.9.

What follows are molecules tested on solute carrier (SLC22A1), SLC22A1 (gene 6580) (assay: LTEA_HepaRG_SLC22A1: Life Technologies and Expression Analysis (LTEA) Assay for solute carrier (SLC22A1) using HepaRG (AID 2283524;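 as to AC50: TaqMan qRT-PCR normalized to ACTB GAPDH and POLR2A housekeeping genes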)). Conditions: mRNA level, 48 h; actives raise or lower the signal.
Description: LTEA_HepaRG is a cell based, multiplexed-readout assay that uses HepaRG, a human liver cell line, with measurements taken at 48 hours after chemical dosing on a 96-well plate.LTEA_HepaRG_SLC22A1 is one of 102 assay component(s) measured in the LTEA HepaRG cell culture assay. It is a marker of NR mediated transport.Data from the assay component LTEA_HepaRG_SLC22A1 was analyzed into 1 endpoint. This assay endpoint, LTEA_HepaRG_SLC22A1, was analyzed with bidirectional fitting relative to DMSO as the negative control and baseline of activity. Using a type of inducible reporter, measures of mRNA induction for gain or loss-of-signal activity can be used to understand regulation of transcription factor activity. To generalize the intended target to other relatable targets, this assay endpoint is annotated to the transporter intended target family, where the subfamily is organic cation transporter.
A total of 1060 chemcials from the ToxCast library were tested in eight-point concentration-response experiments. Cell culture and cytotoxicity assays were conducted at Thermo Fisher Scientific's Custom Services facility (Madison, WI). A single lot of human HepaRG cells (Thermo Fisher Scientific, Frederick, MD) was used for the cell culture experiments. 96-well format collagen type I coated plates of human HepaRG cells were prepared using established methods. Briefly, cryopreserved HepaRG cells were thawed, plated at a density of approximately 100,000 cells/well in HepaRG Thaw, Plate, and General Purpose media (HPRG770, Thermo Fisher Scientific), and incubated for 48 hours. 0.5% DMSO was selected as vehicle control to balance the requisite need of DMSO in HepaRG cultures to maintain differentiation (for example, baseline metabolism, proportions of hepatocytes vs. cholangiocytes), while enabling further hepatic receptor pathway activation (for example, PXR and CAR) in response to chemical exposure. 48 hours after plating, the culture medium was replaced with HepaRG Serum-Free Incudtion Media. Cells were exposed to each test chemical in duplicate and maintained in CO2 incubators for another 48 hours. Chemical plates were thawed to room temperature and 200x concentrations of treatment groups were prepared. 8-point conentration-reponse curves were made with the highest exposure at 100 uM, followed by half-log dilutions, all in 0.5% DMSO. Each test plate contained variouse controls, induction positive controls (1mM phenobarbital), cytotoxicity positive controls ([…] aflatoxin B1), vehicle controls (0.5% DMSO), and total lysis controls (0.5% DMSO). Cell morphology images were taken using an Essen IncuCyte FLR automated microscope, with six 96-well plates imaged in about 24 minutes. Images were captured and exported and JPEG files. Spent culture media was transfered to black-well plates for the LDH assay, and remaining media was sorted at -80 C for later use. Cells were treated with RLT buffer and frozen until shipped for gene expression analysis. Total RNA was isolated from the cell suspension in 75 uL of Buffer RLT (Qiagen, Germantown, MD 20874) by Quintiles/Expression Analysis (Durham, NC) using a custom isolation procedure. Total RNA from each plate well was transferred to a preamplification plate. Fluidigm's 96.96 Dynamic ArrayTM (Fluidigm, Amsterdam, the Netherlands) technology was used for gene expression analyses by quantitative reverse transcription polymerase chain reaction (qRT-PCR, performed by Quintiles/Expression Analysis, Durham, NC)89. Standard TaqManTM Assays (Applied Biosystems/ThermoFisher Scientific, Foster City, CA) were used to assess the expression of 93 genes selected based on their selectivity and sensitivity to important hepatic receptors known to be modulated by environmental chemicals; importance in human hepatocyte functionality; and hepatotoxicity. […]

| Structure (SMILES) | outcome | AC50 |
| --- | --- | --- |
| CCCCCOC(=O)COc1cc(N2C(=O)C3=C(CCCC3)C2=O)c(F)cc1Cl | inactive | – |
| C[C@]12C[C@H](O)[C@H]3[C@@H](CCC4=CC(=O)CC[C@@]43C)[C@@H]1CC[C@@H]2C(=O)CO | inactive | – |
| Oc1ccc(C(c2ccc(O)cc2)C(Cl)(Cl)Cl)cc1 | – | 92.3 µM (active) |
| CCC(C)OC(=O)N1CCCCC1CCO (stereo not given) | inactive | – |
| COC(=O)c1ccc(I)cc1S(=O)(=O)NC(=O)Nc1nc(C)nc(OC)n1 | inactive | – |
| COC(=O)CSc1cc(N=c2sc(=O)n3n2CCCC3)c(F)cc1Cl | inactive | – |
| CCNc1nc(N)nc(Cl)n1 | inactive | – |
| CCSC(=O)N(CC(C)C)CC(C)C | inactive | – |
| N[C@@H](Cc1cc(I)c(Oc2ccc(O)c(I)c2)c(I)c1)C(=O)O | – | 65.7 µM (active) |
| CC(=O)[C@H]1CC[C@H]2[C@@H]3CCC4=CC(=O)CC[C@]4(C)[C@H]3CC[C@]12C | – | 38.2 µM (active) |
| O=C(O)c1ccccc1 | inactive | – |
| CCN(CC)C(=O)c1cccc(C)c1 | inactive | – |
| COC(=O)c1ccccc1C(=O)O | inactive | – |
| COc1c(Cl)ccc(Cl)c1C(=O)O | inactive | – |
| CCCN(CCC)c1c([N+](=O)[O-])cc(C(F)(F)F)c(N)c1[N+](=O)[O-] | – | 27.2 µM (active) |
| CC(C)(C)[C@@H](O)[C@@H](Cc1ccc(Cl)cc1)n1cncn1 | inactive | – |
| CCCCCCC(C)OC(=O)COc1nc(F)c(Cl)c(N)c1Cl (stereo not given) | inactive | – |
| CCCCC(CC)CN1C(=O)C2C3C=CC(C3)C2C1=O (stereo not given) | – | 78.3 µM (active) |
| CCCCOCCOCCOCc1cc2c(cc1CCC)OCO2 | inactive | – |
| CCCN(CCC)C(=O)SCC | inactive | – |

| Structure (SMILES) | outcome | AC50 |
| --- | --- | --- |
| COCCO | inactive | – |
| CCCCC(CC)COC(=O)c1ccccc1C(=O)O (stereo not given) | inactive | – |
| S=C([S-])NCCNC(=S)[S-].[Mn+2] | – | 2.8 µM (active) |
| CCOC(=O)C(C)Oc1ccc(Oc2cnc3cc(Cl)ccc3n2)cc1 (stereo not given) | – | 17.2 µM (active) |
| O=C(Nc1ccc([N+](=O)[O-])cc1Cl)c1cc(Cl)ccc1O | – | 5.5 µM (active) |
| O=C(O)C1(C(=O)Nc2ccc(Cl)cc2Cl)CC1 | – | 74.3 µM (active) |
| CC(C)CCCCCCc1ccc(O)cc1 | inactive | – |
| CCOC(=O)C(C)Oc1ccc(Oc2nc3ccc(Cl)cc3o2)cc1 (stereo not given) | – | 9.92 µM (active) |
| O=C(c1ccc(O)cc1O)c1ccc(O)cc1O | inactive | – |
| O=C(c1ccccc1)C1CCCCC1 | inactive | – |
| OB(O)O | inactive | – |
| C=CCOC(Cn1ccnc1)c1ccc(Cl)cc1Cl (stereo not given) | – | 31.3 µM (active) |
| CC(C)(c1ccc(O)cc1)c1ccc(O)cc1 | inactive | – |
| C#C[C@]1(O)CC[C@H]2[C@@H]3CCC4=CC(=O)CC[C@@H]4[C@H]3CC[C@@]21CC | inactive | – |
| N#CSCSc1nc2ccccc2s1 | – | 76.7 µM (active) |
| Cc1nn(C)c(Oc2ccccc2)c1C=NOCc1ccc(C(=O)OC(C)(C)C)cc1 | – | 12.3 µM (active) |
| CC1(C)C(C=C(Cl)Cl)C1C(=O)OCc1cccc(Oc2ccccc2)c1 (stereo not given) | inactive | – |
| CCOC(=O)c1ccc(O)cc1 | inactive | – |
| CCN(Cc1c(F)cccc1Cl)c1c([N+](=O)[O-])cc(C(F)(F)F)cc1[N+](=O)[O-] | – | 29.6 µM (active) |
| S=C(S)NCCNC(=S)S.[Mn+2].[S-]C([S-])=NCCN=C([S-])[S-].[Zn+2] | – | 985 nM (active) and 1.14 µM (active) and 908 nM (active) |
